A selection: hits, their analogues and other compounds. The true share with any hit is near 2.6%.
hERG WT inh: KCNH2 (human, wildtype) channel inhibition | AID 720551 | Q12809 | actives 0.37% (n = 340,000) | U2OS, BacMam KCNH2, thallium flux FluxOr; hits give low values | activity change, % at 1.84 µM;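 active = maximum activity change below -70%; inconclusive = maximum activity change between -70% and -50%; inactive = maximum activity change above -50%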; also: % is scaled to controls: 0 for no effect and ±100 for the full control effect
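U2OS cells were transduced with wild-type KCNH2 virus (2.03 x 10^8 / mL) for 4 h at room temperature, then cultured overnight at 37 C. Thallium flux was read with FluxOr dye. Rate constants were normalized to DMSO controls.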
TRPV1 agonist: human TRPV1 agonism. Q8NER1. TRPV1-expressing cells, Fluo-8 calcium influx, agonist mode. activation, % at 8.33 µM. actives 0.19% (n = 320,000). AID 540275; in the data active = activation above about 80%; inconclusive = between about 30% and that limit; also: 0% is about no effect
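Fluo-8 calcium influx in TRPV1-expressing cells, kinetic read (ex 480/em 520 nm). Compound added and read 3 min for agonist activity, followed by capsaicin at EC20 final and 2 min further read for enhancement.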
TRPV1 PAM: human TRPV1 potentiation; Q8NER1; TRPV1-expressing cells, Fluo-8 calcium influx, capsaicin EC20 potentiation; potentiation, % at 8.33 µM; actives 0.02% (n = 320,000); AID 540277; in the data active = potentiation above about 80%; inconclusive = between about 30% and that limit; also: 0% is about no effect
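Cells expressing TRPV1 were dye-loaded with Fluo-8 and read kinetically: 10 s baseline, 3 min after compound (agonist portion), then 2 min after EC20 capsaicin (allosteric enhancer portion). Calcium-bound dye fluorescence at 480/520 nm.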
KCNH2 3.1 inh: blocks the human KCNH2 3.1 channel isoform. actives 0.95% (n = 340,000). activity change, % (tested at about 1.8 µM). U2OS KCNH2 3.1, thallium flux FluxOr; hits give low values. AID 720553;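 active = maximum activity change below -70%; inconclusive = maximum activity change from -70% to -50%; inactive = maximum activity change above -50%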;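 also: thallium influx rate constant from kinetic fluorescence after stimulation buffer; % is scaled to controls: 0 for no effect and ±100 for the full control effect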
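U2OS cells transduced with KCNH2 3.1 mutant virus (1.77 x 10^8 /mL, 4 h), plated overnight at 37 C, loaded 45 min with FluxOr dye plus Red40 quencher. Thallium flux rate constant from kinetic reads after stimulation buffer, normalised to controls.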
ClpP mod: qHTS Assay for Activators of ClpP; actives 1.9% (n = 340,000); ATP-dependent Clp protease proteolytic subunit (Bacillus subtilis (strain 168)), P80244; Potency, µM (highest dose often 57.5 µM), for inactives: at the highest dose activity change, negative = active; purified B. subtilis ClpP, FRET peptide cleavage, 20 min; active = well fitted falling curve with a large enough effect; inconclusive = small, poorly fitted or top-dose-only effect; inactive = no such curve, though single readings can be large or run the other way; also: potency is read from the fitted curve at half-maximal effect; the source files actives as falling curves though it sought activators and does not explain the sign; nearly all actives have a fitted effect of over 65% in size
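ClpP 10 microg/mL final, pH 8 Tris/KCl buffer with BSA, glycerol, Tween-20; compound pinned in; FRET-FV substrate; RT 20 min; Ex320/Em430; ΔFRET vs ADEP 5.8 microM, DMSO, no enzyme.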
p53 reactivation: re-activators of mutant p53. Potency, µM (doses to about 92.2 µM), inactives show top-dose activity change, positive = activation, most hits filed as activators. AID 504706. H1299 p53-A138V BP100-luciferase reporter, luminescence, 24 h. actives 0.063% (n = 320,000); active = well fitted activation curve with a large enough effect; inconclusive = small, poorly fitted or top-dose-only effect; inactive = no such curve, though single readings can be large or run the other way; also: potency is read from the fitted curve at half-maximal effect; % of control where 0% means no effect; nearly all actives have a fitted effect of over 45% in size
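p53-null H1299 cells stably carrying temperature-sensitive p53-A138V and a BP100-luciferase reporter were pinned with compounds (4-point, 1:5 series) and held 24 hrs at 37 deg C. Luminescence was read 10 min after detection reagent.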
Numbers without * were called inactive; ? = inconclusive; . = no result given.

SMILES	hERG WT inh	TRPV1 agonist	TRPV1 PAM	KCNH2 3.1 inh	ClpP mod	p53 reactivation
CN(C)S(=O)(=O)c1ccc(NC(=O)c2cc(-c3cccs3)nc3ccccc23)cc1	-10	8	-10	.	16µM*	-2%
COc1ccccc1-c1nnc(NC(=O)C(C)C)s1	-10	-5	20	2	32µM*	8%
Cc1ccc(S(=O)(=O)N(CC(=O)N/N=C/c2cccc3c2OCCO3)c2ccccc2F)cc1	-4	7	-19	-2	22µM*	-1%
CC(C)CN1CCN(Cc2cccn2-c2ccccn2)CC1CCO (configuration not stated)	14	-2	-2	-2	-4%	3%
O=C(CN(c1ccccc1Cl)S(=O)(=O)c1ccccc1)N/N=C/c1ccccc1C(=O)O	7	-3	1	-2	.	1%
CCCCNc1c(-c2ccc(SC3CCCCC3)c(OC)c2)nc2ccc(C)cn12	8	.	.	-72*	4%	2%
CCn1c(-c2nn(-c3ccc(C)cc3)ccc2=O)n[nH]c1=S	.	2	-1	-6	1%	-9%
Cc1oc(-c2nc3ccccc3n2C)cc1C(=O)c1ccccc1	-1	?	-7	-8	0%	10µM*
CCCCCn1c(=O)[nH]c2cc(C(=O)NCCCN(CC)CC)ccc2c1=O	5	2	-12	-84*	28µM*	-1%
CCCCOCCCNC(=O)C[C@@H]1C[C@@]2(C(=O)OCC)CCC=C2N(CCC2=CCCCC2)C1=O	.	.	.	.	-4%	.
Cn1c(CCN2CCCCC2)nc2cc(NS(=O)(=O)c3ccc(F)cc3)ccc21	-45	2	-6	-89*	-4%	22%
O=C(NCCN1CCN(c2ccc([N+](=O)[O-])cc2)CC1)NCc1ccccc1	-10	11	-15	-73*	-2%	.
Cc1cc(NCCCn2ccnc2)n2ncc(-c3ccc(Cl)cc3)c2n1	-2	2	4	-73*	20µM*	?
O=C(Nc1cc2nn(-c3ccccc3)nc2cc1Cl)c1ccco1	-7	3	18	-9	-17%	46%
Cc1nonc1CN(C)C(=O)CC1C(=O)NCCN1Cc1c(F)cccc1Cl (configuration not stated)	4	1	7	-5	.	1%
O=c1[nH]c2c(-c3nc(-c4ccc(Cl)cc4)cs3)c(O)cn2c2ccccc12	.	.	.	.	-4%	.
O=C(COc1ccccc1)NC(NC(=S)Nc1ccccc1C(=O)O)C(Cl)(Cl)Cl (configuration not stated)	-2	-2	22	13	35µM*	-1%
CCc1nnc(NC(=O)CSc2nc3cc4c(cc3cc2C)OCCO4)s1	-17	2	10	5	-10%	1%
Cc1ccc(-c2csc(=S)[nH]2)cc1	-5	1	-4	-78*	2%	2%
C#CCSc1nc(-c2cccs2)ccc1C#N	-6	3	6	-3	32µM*	21%
CCOc1ccccc1NC(=O)c1nnn(CC(=O)Nc2ccccc2CC)c1N	.	.	.	.	4%	.
CCN1CCN(c2ccc(S(=O)(=O)N3CCCCC3)cc2NC(=O)/C=C/c2ccc(F)cc2)CC1	12	-4	4	-13	1%	-3%
COc1ccc(C(C)(O)c2nc(-c3cccc(NC(C)=O)c3)cs2)cc1 (configuration not stated)	.	.	.	.	-1%	.
CC(C)CN(C(=O)COC(=O)c1ccccc1NCc1ccco1)c1c(N)n(Cc2ccccc2)c(=O)[nH]c1=O	13	2	?	1	28µM*	-3%
Nc1ccc2oc(-c3ccccn3)nc2c1	1	-3	8	-19	-5%	?
Cc1cccc(C(=O)Oc2csc(=S)n2C(=O)c2cccc(C)c2)c1	-3	-2	-1	8	0%	9%
O=C(C1COc2ccccc2O1)N1CCOCC1 (configuration not stated)	6	-1	10	-11	16µM*	12%
Cc1cc(C)nc(N2CCCC(C(=O)NC3CCCC3)C2)n1 (configuration not stated)	-5	7	-4	-19	22µM*	-11%
Cc1nnc2n(c1=O)C(CS(=O)(=O)c1ccc3ccccc3c1)CS2 (configuration not stated)	9	-6	2	22	.	-4%
